The campaign covered roughly 5,500 compounds. About 2,000 (36%) were called active. Inconclusive results (about 18%) are left out. The list shows a part of the results. A number with no mark means an inactive call. Rule as the data show it: active = normalized growth mostly below about 0.91 (no sharp cut-off); inconclusive = no clear call, values can overlap the other calls; inactive = mostly above about 0.92.
Assay: chemical genetic growth profiling, strain panel (AID 1159580);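 also: tested at 20 µM; growth read once vehicle control cultures reached saturation at 30 °C; 1 = growth at the plate median or of vehicle wells; lower values mean less growth of the strain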
Settings: S. cerevisiae deletion strains, growth OD
[1] = locus YDL101C, strain DUN1, hits give low values
[2] = locus YHR030C, strain SLT2, hits give low values

SMILES: O=C(Nc1ccc(OC(F)(F)F)cc1)OC1CN(C(c2ccccc2)c2ccccc2)C1
- normalized growth (locus YAR019C, strain CDC15, hits give low values): 1
- normalized growth (locus YBL105C, strain PKC1, hits give low values): 0.995
- normalized growth (locus YBR135W, strain CKS1, hits give low values): 0.996
- normalized growth (locus YBR136W, strain MEC1, hits give low values): 0.999
- normalized growth (locus YBR160W, strain CDC28, hits give low values): 0.999
- normalized growth (locus YDL017W, strain CDC7, hits give low values): 0.999
- normalized growth (locus YDL028C, strain MPS1, hits give low values): 1
- normalized growth [1]: 0.984
- normalized growth (locus YDL108W, strain KIN28, hits give low values): 0.991
- normalized growth (locus YDL132W, strain cdc53, hits give low values): 1
- normalized growth (locus YDL214C, strain PRR2, hits give low values): 0.993
- normalized growth (locus YDR052C, strain DBF4, hits give low values): 0.99
- normalized growth (locus YDR054C, strain cdc34, hits give low values): 0.988
- normalized growth (locus YDR226W, strain ADK1, hits give low values): 0.995
- normalized growth (locus YDR477W, strain SNF1, hits give low values): 0.988
- normalized growth (locus YER123W, strain YCK3, hits give low values): 0.96
- normalized growth (locus YER133W, strain GLC7, hits give low values): 0.992
- normalized growth (locus YFL009W, strain cdc4, hits give low values): 0.988
- normalized growth (locus YFL029C, strain CAK1, hits give low values): 0.992
- normalized growth (locus YFR003C, strain YPI1, hits give low values): 0.998
- normalized growth (locus YFR019W, strain FAB1, hits give low values): 0.983
- normalized growth (locus YFR028C, strain CDC14, hits give low values): 1.01
- normalized growth (locus YGR040W, strain KSS1, hits give low values): 0.987
- normalized growth (locus YGR052W, strain FMP48, hits give low values): 1.1
- normalized growth (locus YGR092W, strain DBF2, hits give low values): 0.961
- normalized growth [2]: 0.9
- normalized growth (locus YHR079C, strain IRE1, hits give low values): 1.02
- normalized growth (locus YHR082C, strain KSP1, hits give low values): 1.06
- normalized growth (locus YHR205W, strain SCH9, hits give low values): 0.981
- normalized growth (locus YIL147C, strain SLN1, hits give low values): 1
- normalized growth (locus YJL095W, strain BCK1, hits give low values): 0.96
- normalized growth (locus YJL128C, strain PBS2, hits give low values): 0.993
- normalized growth (locus YJL157C, strain FAR1, hits give low values): 0.986
- normalized growth (locus YJR016C, strain ILV3, hits give low values): 1.01
- normalized growth (locus YJR066W, strain TOR1 (second series), hits give low values): 0.981
- normalized growth (locus YJR066W, strain TOR1, hits give low values): 0.98
- normalized growth (locus YKL048C, strain ELM1, hits give low values): 0.961
- normalized growth (locus YKL067W, strain YNK1, hits give low values): 0.969
- normalized growth (locus YKL101W, strain HSL1, hits give low values): 0.982
- normalized growth (locus YKL193C, strain SDS22, hits give low values): 1.01
- normalized growth (locus YKL203C, strain TOR2, hits give low values): 1.02
- normalized growth (locus YLR113W, strain HOG1, hits give low values): 0.943
- normalized growth (locus YLR133W, strain CKI1, hits give low values): 0.972
- normalized growth (locus YLR403W, strain SFP1, hits give low values): 0.973
- normalized growth (locus YML070W, strain DAK1, hits give low values): 0.966
- normalized growth (locus YMR001C, strain CDC5, hits give low values): 1
- normalized growth (locus YMR205C, strain PFK2 (second series), hits give low values): 0.967
- normalized growth (locus YMR277W, strain FCP1, hits give low values): 1.01
- normalized growth (locus YNL006W, strain LST8, hits give low values): 0.994
- normalized growth (locus YNL020C, strain ARK1, hits give low values): 0.969
- normalized growth (locus YNL161W, strain CBK1, hits give low values): 1
- normalized growth (locus YNL183C, strain NPR1, hits give low values): 0.969
- normalized growth (locus YNL207W, strain RIO2, hits give low values): 0.985
- normalized growth (locus YNL222W, strain SSU72, hits give low values): 1
- normalized growth (locus YNL307C, strain MCK1 (second series), hits give low values): 1
- normalized growth (locus YOL078W, strain AVO1, hits give low values): 1
- normalized growth (locus YOL136C, strain PFK27, hits give low values): 0.986
- normalized growth (locus YOR061W, strain CKA2, hits give low values): 0.987
- normalized growth (locus YOR119C, strain RIO1, hits give low values): 1.06
- normalized growth (locus YOR231W, strain MKK1, hits give low values): 1.01
- normalized growth (locus YOR329C, strain SCD5, hits give low values): 0.999
- normalized growth (locus YPL031C, strain PHO85, hits give low values): 0.99
- normalized growth (locus YPL153C, strain RAD53, hits give low values): 0.961
- normalized growth (locus YPL204W, strain HRR25, hits give low values): 0.96
- normalized growth (locus YPL209C, strain IPL1, hits give low values): 0.984
- normalized growth (locus YPL256C, strain CLN2, hits give low values): 1
- normalized growth (locus YPR025C, strain CCL1, hits give low values): 1
- normalized growth (locus YPR106W, strain ISR1, hits give low values): 0.991
- normalized growth (locus YPR111W, strain DBF20, hits give low values): 0.977
- normalized growth (strain NNK1, hits give low values): 0.981
- normalized growth (strain TSCII, hits give low values): 1.01

SMILES: O=[N+]([O-])c1ccc(N2CCCN(C(=S)Nc3ccc(Cl)cc3Cl)CC2)nc1
- normalized growth (locus YAL013W, strain DEP1, hits give low values): 0.966
- normalized growth (locus YBR229C, strain ROT2, hits give low values): 0.96
- normalized growth (locus YCL061C, strain MRC1, hits give low values): 0.956
- normalized growth [1]: 0.942
- normalized growth (locus YDL134C, strain PPH21, hits give low values): 0.979
- normalized growth (locus YDR150W, strain NUM1, hits give low values): 0.886
- normalized growth (locus YEL061C, strain CIN8, hits give low values): 0.912
- normalized growth (locus YGR078C, strain PAC10, hits give low values): 0.961
- normalized growth (locus YGR229C, strain SMI1, hits give low values): 0.989
- normalized growth [2]: 0.422 (active)
- normalized growth (locus YHR087W, strain rtc3, hits give low values): 0.906 (active)
- normalized growth (locus YJR043C, strain POL32, hits give low values): 0.984
- normalized growth (locus YJR075W, strain HOC1, hits give low values): 0.937
- normalized growth (locus YLR039C, strain RIC1, hits give low values): 0.628 (active)
- normalized growth (locus YLR058C, strain SHM2 (second series), hits give low values): 0.96
- normalized growth (locus YLR085C, strain ARP6, hits give low values): 0.543 (active)
- normalized growth (locus YLR262C, strain YPT6, hits give low values): 0.686 (active)
- normalized growth (locus YML094W, strain GIM5, hits give low values): 0.932
- normalized growth (locus YMR219W, strain ESC1, hits give low values): 0.982
- normalized growth (locus YMR307W, strain GAS1, hits give low values): 0.433 (active)
- normalized growth (locus YNL153C, strain GIM3, hits give low values): 0.98
- normalized growth (locus YNL298W, strain CLA4 (second series), hits give low values): 0.831 (active)
- normalized growth (locus YNL322C, strain KRE1, hits give low values): 0.98
- normalized growth (locus YNR030W, strain Alg12, hits give low values): 0.8 (active)
- normalized growth (locus YOL006C, strain TOP1, hits give low values): 0.831
- normalized growth (locus YPL055C, strain LGE1, hits give low values): 0.928
- normalized growth (locus YPL241C, strain CIN2, hits give low values): 0.866
- normalized growth (locus YPR135W, strain CTF4, hits give low values): 0.337 (active)

— PubChem BioAssay AID1159580 (chemical genetic matrix, 2015)
